{"source": "the supplement of paper PMC7156485", "note": "± gives the standard deviation of the averaged measurements.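 Also: TDF denotes transformed human dermal fibroblasts of mesenchymal origin.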", "data": [{"test_system": "HCC1569", "test": "cell number relative to DMSO (% of DMSO); higher = more cells (less growth inhibition / toxicity)", "conditions": "concentration: 10 µM; 24 h", "summary_of_the_method": "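HCC1569 and TDF cells (800 per well, 384-well plates, RPMI with 10% FBS) were treated with compounds at 10 µM for 24 h at 37 °C, in triplicate. Cells were fixed in 3.7% formaldehyde and stained with a rabbit anti-H1.0 antibody, an AlexaFluor 647 secondary and DAPI; six fields per well were imaged at ×10. H1.0 nuclear intensity or cell number is expressed as percent of the plate DMSO control, taking the median of replicates. HCC1569 values were smoothed for positional effects.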", "values": [{"smiles": "CCC=CCC(O)C=CC=CCC=CCC=CCCCC(=O)O", "note": "(stereo not given)", "cell number": 105}, {"smiles": "CN1CCN(C2=Nc3ccccc3Sc3ccc(Cl)cc32)CC1", "note": "[Clothiapine]", "cell number": 103}, {"smiles": "CC(O)C1C(=O)N2C(C(=O)O)=C(SCCN=CN)CC12", "note": "(stereo not given) [Imipenem]", "cell number": 111}, {"smiles": "O=c1cc(N2CCNCC2)oc2c(-c3ccccc3)cccc12", "cell number": 101}, {"smiles": "COc1cccc2c1C1CN(CCCCn3c(=O)[nH]c4c(sc5ncc(-c6ccccc6)nc54)c3=O)CC1CO2.Cl", "note": "(stereo not given) [Fiduxosin hydrochloride]", "cell number": 88.8}, {"smiles": "CC(C)CNCc1ccc(-c2ccccc2S(=O)(=O)N2CCCC2)cc1.Cl", "cell number": 96}, {"smiles": "NC1CCCCC1N.O=C([O-])C(=O)[O-].[Pt+2]", "note": "(stereo not given) [Oxaliplatin]", "cell number": "87.5 ± 5.5"}, {"smiles": "C[C@@H]1CCN(C(=O)CC#N)C[C@@H]1N(C)c1ncnc2[nH]ccc12", "cell number": 103}, {"smiles": "CC1(C)CCC(C)(C)c2cc(C3(c4ccc(C(=O)O)cc4)OCCO3)ccc21", "cell number": 100}, {"smiles": "COC1C=COC2(C)Oc3c(C)c(O)c4c(O)c(cc(O)c4c3C2=O)NC(=O)C(C)=CC=CC(C)C(O)C(C)C(O)C(C)C(OC(C)=O)C1C", "note": "(stereo not given)", "cell number": 103}, {"smiles": "CCCCCCCCC=CCCCCCCCCCCCC(=O)O", "note": "[13(E)-Docosenoic acid]", "cell number": 104}, {"smiles": "C=CCc1ccc(O)c(OC)c1", "note": "[Eugenol]", "cell number": 103}, {"smiles": "CC(=O)N1CCN(C(=O)/C=C/c2ccc(Sc3ccccc3C(C)C)c([N+](=O)[O-])c2)CC1", "cell number": 82.5}, {"smiles": "CCn1c(=O)[nH]c2cc(Cl)c(Cl)cc21", "cell number": 99.9}, {"smiles": "COc1cc2c3cc1Oc1c(OC)c(OC)cc4c1C(Cc1ccc(OC(=O)c5ccc([N+](=O)[O-])cc5)c(c1)Oc1ccc(cc1)CC3N(C)CC2)N(C)CC4", "note": "(stereo not given) [E6 Berbamine]", "cell number": 90.2}, {"smiles": "CC1(C)C(=O)N(CCN2CCC(C(=O)c3ccc(F)cc3)CC2)c2ccccc21.Cl", "note": "[LY-310,762 hydrochloride]", "cell number": 101}, {"smiles": "Cn1c(=O)c2c(ncn2C)n(C)c1=O", "note": "[Caffeine]", "cell number": "102 ± 2.6"}, {"smiles": "CNC1C(O)C(NC)C2OC3(O)C(=O)CC(C)OC3OC2C1O.Cl.Cl", "note": "(stereo not given) [Spectinomycin.2HCl]", "cell number": 98.8}, {"smiles": "CN1C2CCC1CC(OC(=O)c1c[nH]c3ccccc13)C2.Cl", "note": "(stereo not given) [3-Tropanyl-indole-3-carboxylate hydrochloride]", "cell number": 103}, {"smiles": "CCCNC(=O)NS(=O)(=O)c1ccc(Cl)cc1", "note": "[Chlorpropamide]", "cell number": 101}, {"smiles": "Cc1ccccc1N1C(=O)c2cc(S(N)(=O)=O)c(Cl)cc2NC1C", "note": "(stereo not given) [Metolazone]", "cell number": 104}, {"smiles": "CCCCNc1ccc(C(=O)OCCN(C)C)cc1.Cl", "note": "[Tetracaine hydrochloride]", "cell number": 100}, {"smiles": "CCN(CC)C(=S)SSC(=S)N(CC)CC", "note": "[Tetraethylthiuram disulfide]", "cell number": 97.2}, {"smiles": "Nn1nnc2ccccc21", "note": "[1-Aminobenzotriazole]", "cell number": 106}, {"smiles": "CN(C)NN=C1N=CN=C1C(N)=O", "note": "[Dacarbazine]", "cell number": 102}, {"smiles": "COc1ccc(S(=O)(=O)Nc2nc(-c3cccc([N+](=O)[O-])c3)cs2)cc1OC", "cell number": 102}, {"smiles": "C#Cc1cccc(Nc2ncnc3cc(OCCOC)c(OCCOC)cc23)c1", "note": "[Erlotinib]", "cell number": "94.8 ± 8"}, {"smiles": "C[C@H](O)[C@H](O)[C@H]1CNc2[nH]c(N)nc(=O)c2N1.Cl.Cl", "cell number": 103}, {"smiles": "CC(C)n1cnc2c(NCc3ccccc3)nc(NCCCO)nc21", "note": "[Bohemine]", "cell number": 91.4}, {"smiles": "COc1ccc(CC2c3cc(OC)c(OC)cc3CC[N+]2(C)CCC(=O)OCCCCCOC(=O)CC[N+]2(C)CCc3cc(OC)c(OC)cc3C2Cc2ccc(OC)c(OC)c2)cc1OC.O=S(=O)([O-])c1ccccc1.O=S(=O)([O-])c1ccccc1", "note": "(stereo not given) [Atracurium besylate]", "cell number": 98.9}, {"smiles": "O=c1c(-c2ccc(O)cc2)coc2cc(OC3OC(CO)C(O)C(O)C3O)cc(O)c12", "note": "(stereo not given) [Genistin]", "cell number": 103}, {"smiles": "OCc1c[nH]c2ccccc12", "note": "[Indole-3-carbinol]", "cell number": 97.5}, {"smiles": "O=c1[nH]c(=O)n(C2CC(O)C(CO)O2)cc1F", "note": "(stereo not given) [Floxuridine]", "cell number": 81.3}, {"smiles": "CC(=O)NC1C(N=C(N)N)C=C(C(=O)O)OC1C(O)C(O)CO", "note": "(stereo not given)", "cell number": 102}, {"smiles": "O=C(O)c1cc(N(Cc2ccccc2O)Cc2ccccc2O)ccc1O", "note": "[Lavendustin B]", "cell number": 102}, {"smiles": "C=CC1CN2CCC1CC2C(O)c1ccnc2ccc(OC)cc12.C=CC1CN2CCC1CC2C(O)c1ccnc2ccc(OC)cc12.O=S(=O)(O)O", "note": "(stereo not given) [Quinine sulfate]", "cell number": 102}, {"smiles": "CC1(NCC(O)COc2cccc3[nH]ccc23)CCC(C(C)(C)NC(=O)CBr)CC1", "note": "(stereo not given) [Pindobind-5HT1A]", "cell number": 61.4}, {"smiles": "CCC=CCC=CCC=CCC=CCC=CCCCC(=O)O", "cell number": 98}, {"smiles": "CCN1CCCC1CNC(=O)c1c(O)c(Cl)cc(Cl)c1OC", "note": "(stereo not drawn) [S(-)-Raclopride]", "cell number": 102}, {"smiles": "COC1=C(OC)C(=O)c2ccccc2C1=O", "note": "[2,3-Dimethoxy-1,4-naphthoquinone]", "cell number": 74.6}]}]}
